The list is not random: actives were taken first. Their share in the collection is about 9.2%.
ELG1 DNA repair: qHTS screen for small molecules that inhibit ELG1-dependent DNA repair in human embryonic kidney (HEK293T) cells expressing luciferase-tagged ELG1 | Potency, µM (titrated, usually from 46.1 µM), without a hit: at the highest dose activity change, negative = inhibition, actives largely listed as inhibitors | HEK293T ELG1-luciferase reporter, luminescence, 16 h; DNA damage induced by 5-fluorouridine | 330,000 compounds, 2.3% hits | AID 504467, 2011; further: on the % scale 0 is the no-effect control and ±100 the full control effect; nearly all actives have a fitted effect of over 55% in size
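Quantitative HTS, concentration-response format. 2,000 cells/well co-treated with 5-fluorouridine and compound, 16 hr in 5% CO2 at 37 °C; ONE-Glo luminescence read after 30 min.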
SMN2 splice enh: qHTS Assay for Enhancers of SMN2 Splice Variant Expression. Potency, µM (series often up to 46.1 µM), for inactives: top-dose activity change, positive = activation, most hits filed as activators. HEK293 SMN2-luciferase splicing reporter, luminescence, 30-36 h. 210,000 compounds, 2.8% hits; further: % of control where 0% means no effect; nearly all actives have a fitted effect of over 55% in size
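qHTS luciferase splicing reporter: luminescence rises when SMN2 exon 7 is included in transfected HEK293 cells. Compound exposure lasted 30-36 h at 37C, with 4.5 mM final sodium butyrate as control, followed by a ONE-Glo read.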
Rab9 prom act: qHTS Assay for Rab9 Promoter Activators; Potency, µM (series often up to 9.22 µM), for inactives: at the top dose activation, negative = inhibition, actives largely listed as activators; 320,000 compounds, 2.8% hits; Huh7 Rab9 promoter-luciferase reporter, luminescence, 24 h; further: % of control where 0% means no effect; nearly all actives have a fitted effect of over 60% in size
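Huh7 cells stably carrying Rab9 promoter–luciferase reporter, plated 1500 cells/well, compound added after 2 h and incubated 24 h at 37 °C; luciferase luminescence then read after 10 min with detection reagent.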
FLuc modulator: qHTS profiling assay for firefly luciferase inhibitor/activator using purifed enzyme and Km concentrations of substrates (counterscreen for miR-21 project). 360,000 compounds, 6.9% hits. purified FLuc, Km substrates, luminescence inhibition. Luciferin 4-monooxygenase (Photinus pyralis), P08659. Potency, µM (titrated, usually from 57.5 µM), for the others: at the highest dose activity change, negative = inhibition, hits mostly inhibitors;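 further: plate controls were vehicle for no effect and reference inhibitor for full effect; nearly all actives have a fitted effect of over 55% in size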
Target sequence (P08659 whole entry, looked up): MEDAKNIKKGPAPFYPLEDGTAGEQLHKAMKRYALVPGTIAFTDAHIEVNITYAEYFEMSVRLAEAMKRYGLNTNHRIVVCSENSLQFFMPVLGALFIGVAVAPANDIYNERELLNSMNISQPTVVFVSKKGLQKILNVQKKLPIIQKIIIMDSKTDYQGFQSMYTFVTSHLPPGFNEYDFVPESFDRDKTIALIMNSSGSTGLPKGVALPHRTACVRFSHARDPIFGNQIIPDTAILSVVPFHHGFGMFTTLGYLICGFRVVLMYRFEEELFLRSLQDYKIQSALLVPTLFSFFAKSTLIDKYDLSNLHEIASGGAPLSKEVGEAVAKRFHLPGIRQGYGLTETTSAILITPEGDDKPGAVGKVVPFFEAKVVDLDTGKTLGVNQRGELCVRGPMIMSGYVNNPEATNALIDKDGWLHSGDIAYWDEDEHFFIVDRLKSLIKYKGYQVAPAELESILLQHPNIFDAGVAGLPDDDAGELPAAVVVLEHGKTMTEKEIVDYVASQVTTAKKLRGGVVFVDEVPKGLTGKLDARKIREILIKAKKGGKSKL
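Purified P. pyralis luciferase, 10 nM final, with Km-level 10 uM D-luciferin and 10 uM ATP in 50 mM Tris acetate pH 7.5, 10 mM Mg acetate, 0.01% Tween-20, 0.05% BSA; 6-point qHTS titration about 60 µM downward; luminescence read.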
NPC1 prom act: qHTS Assay for NPC1 Promoter Activators. Huh7 NPC1 promoter luciferase reporter, 24 h. Potency, µM (highest dose often 9.22 µM), for inactives: top-dose activation, actives largely listed as activators. 320,000 compounds, 2.4% hits; further: % of control where 0% means no effect; nearly all actives have a fitted effect of over 60% in size
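Luciferase expression driven by the NPC1 promoter was measured in stably transfected Huh7 cells after a 24 h compound incubation, using a luciferase reagent and a luminescence read.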
ELG1 genotox: qHTS screen for small molecules that induce genotoxicity in human embryonic kidney (HEK293T) cells expressing luciferase-tagged ELG1; HEK293T ELG1-luciferase reporter, luminescence, 16 h; Potency, µM (top dose mostly 46 µM), inactives show at the top dose activity change, positive = activation, usual class: activators; 330,000 compounds, 1.3% hits; further: % of control where 0% means no effect; nearly all actives have a fitted effect of over 60% in size
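ELG1-luciferase HEK293T cells, 2,000/well; compound pinned in; 16 hr, 37 °C, 5% CO2; ONE-Glo, 30 min RT; luminescence on CCD imager.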
Active calls of the source: *; u = inconclusive; x = no result given; [ ] = remark or other dose. The call rests on the fitted dose curve; in most records, active means well fitted curve in the direction sought with a large enough effect; inconclusive means small, poorly fitted or top-dose-only effect, or another doubt; inactive means no such curve, though single readings can be large; an effect the other way counts as inactive or inconclusive. Potency means the concentration at half of the fitted maximal effect.

SMILES	ELG1 DNA repair	SMN2 splice enh	Rab9 prom act	FLuc modulator	NPC1 prom act	ELG1 genotox
Nc1ncnc(Nc2ccc(F)cc2)n1	19%	19%	1%	-6%	-5%	-1%
CC(=O)N1CCCc2cc(S(=O)(=O)NCc3ccc(OC(C)C)cc3)ccc21	x	x	x	3%	x	x
Fc1ccc(Cc2cn3cc(-c4ccccc4)nc3s2)cc1	x	2µM*	x	0.11µM*	x	x
COC(=O)c1c(-c2ccc(F)cc2)csc1NC(=O)c1ccco1	u	-1%	2.2µM*	7.6µM*	u	18%
Nc1ccc2oc(-c3cccc(Br)c3)nc2c1	u	14µM*	1.1µM*	2.7µM*	1.1µM*	2µM*
COc1ccc(SC[C@H](CC(C)C)N2CCN(C)CCC2=O)cc1	u	x	21%	u	u	u
CC(=O)Nc1cccc(Oc2nc(-c3ccccn3)nc3ccccc23)c1	0%	x	-1%	15µM*	-6%	-15%
CC(C)(C)C(=O)Nc1nnc(SCc2cccc(F)c2)s1	u	u	2µM*	19µM*	u	15%
CCc1cccc(NC(=O)CN(C)S(=O)(=O)c2ccc3c(c2)n(C)c(=O)c(=O)n3C)c1	x	-5%	x	3%	x	x
O=C(NN=C1CCN(Cc2ccccc2)CC1)c1cc2ccccc2cc1O	18%	13%	5%	u	-1%	1%
COc1cc(/C=C2\C(=O)N(c3ccc(NC(C)=O)cc3)N=C2c2ccccc2)ccc1O	12%	5%	-6%	17µM*	-1%	6%
Cc1ccc(-c2noc(-c3ccoc3C)n2)cc1	u	u	-6%	3µM*	u	15µM*
CC1(C)Cc2nc3sc4c(N(CCO)CCO)ncnc4c3cc2CO1	0%	19%	11%	u	6%	u
Cc1c(C(=O)NCc2ccc(N(C)C)cc2)oc2c1-c1nn(Cc3cccc(Cl)c3)cc1CC2	x	x	x	-15%	x	x
CC(=O)c1cccc(NC(=O)c2ccc(CN3CCc4ccccc4C3)cc2)c1	8.2µM*	x	-17%	u	-2%	10%
Cc1ccccc1OCCN1C(=O)C(=O)c2cccc(C)c21	10%	-9%	0%	1%	0%	1%
COc1ccccc1S(=O)(=O)Cc1ccc(C(=O)N2CCN(c3cccc(Cl)c3)CC2)o1	12µM*	-4%	-16%	u	-28%	4%
CCN(CC(=O)Nc1c(F)cccc1F)C(=O)CNC(=O)c1ccco1	24%	x	0%	-1%	-5%	-2%
COc1ccc(-c2cc3nc(C)cc(N)n3n2)cc1	u	1.1µM*	0.35µM*	0.38µM*	0.11µM*	u
CCOC(=O)[C@@H]1[C@H]2COc3ccccc3[C@H]2N2C(=O)N(c3ccccc3)C(=O)[C@]12C	u	x	0%	2%	1%	-1%
Fc1ccccc1Nc1nc(-c2ccncc2)nc2ccccc12	2.6µM*	15%	-1%	-1%	-1%	-6%
O=C(N/N=C/C(Br)=C\c1ccccc1)c1cccs1	u	x	1.6µM*	2.1µM*	2.2µM*	u
COc1ccccc1/C=C/C(=O)Nc1nc(N)n(-c2ccccc2)n1	u	x	0%	19µM*	-2%	-1%
CC(Oc1ccc(Br)cc1)C(=O)N(C)CC(=O)Nc1ccc(N2CCOCC2)cc1 (stereo not given)	-11%	x	1%	-1%	-1%	1%
Cc1ccccc1NC(=O)c1ccc2ccccc2c1	u	x	u	15µM*	u	u
SMILES	ELG1 DNA repair	SMN2 splice enh	Rab9 prom act	FLuc modulator	NPC1 prom act	ELG1 genotox
Fc1ccc(-c2csc(Nc3ccccn3)n2)c(F)c1	u	x	2.8µM*	0.6µM*	1.6µM*	u
Cc1cccn2c(Nc3ccccc3)c(-c3ccc(N4CCOCC4)cc3)nc12	x	15%	x	u	x	x
COC(=O)c1cc(OC)c(OC)cc1NC(=O)Nc1ccc(OC)cc1	-3%	-8%	-2%	3%	-4%	0%
Cc1ccc(OCC(=O)Nc2ccc3nc(SCC(=O)N4CCOCC4)sc3c2)cc1C	x	x	x	1%	x	x
O=C(NCCCc1ccccc1)c1ccc([N+](=O)[O-])cc1Cl	u	x	u	8.5µM*	u	u
O=S(=O)(O)c1ccc2cc(N=Nc3cc(S(=O)(=O)O)c4cccnc4c3O)ccc2c1	x	5%[9.22 µM]	x	x	x	x
Fc1ccc(-c2cn3cc(C(F)(F)F)cc(Cl)c3n2)cc1	u	13µM*	4.5µM*	1.7µM*	u	u
Cc1ccc(C)c(NC(=S)Nc2ncccc2C)c1	u	x	u	17µM*	22%	u
COc1cc(-c2noc(-c3ccccc3C(=O)NCc3ccco3)n2)cc(OC)c1OC	4.6µM*	30%	-5%	-2%	0%	-20%
CCOC(=O)c1c(C)[nH]c(NC(=O)NNC(=O)c2ccccc2Cl)c1C	0%	x	-3%	x	1%	0%
CN1C(=O)[C@H](Cc2ccc([N+](=O)[O-])cc2)NC1=S	0%	x	1%	3%	-6%	-7%
Cc1cccc(NC(=O)NNC(=O)c2ccccn2)c1	0%	x	x	x	x	2%
Cc1ccc(NC(=S)NC(=O)c2sc3ccccc3c2Cl)c(C(=O)O)c1	u	9%	-2%	27µM*	1%	0%
CC(=O)c1cccc(NC(=O)Nc2ccc3c(c2)CCC3)c1	u	x	u	2.4µM*	u	13%
CCOC(=O)[C@@H]1[C@H]2COc3cc(OC)ccc3[C@H]2N2C(=O)N(c3ccc(C)cc3)C(=O)[C@]12C	-8%	x	x	x	x	2%
COc1ccc2c(c1)CC(C(=O)Nc1ccc(Cl)cc1)/C(=N/O)O2 (stereo not given)	2%	x	-3%	-1%	-2%	7%
COc1ccc(/C(N)=N/OC(=O)c2cccc([N+](=O)[O-])c2C)cc1	u	27%	26%	17µM*	20%	u

High-throughput results as filed in PubChem BioAssay.
